# Test results from PubChem BioAssay.
# Where “and” joins values, the source holds several entries; their conditions need not be identical. Identical values can stand only once. Calls of active or inactive are those of the source.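 How the source made its calls, unless noted: active means compounds whose cell count with miR-34 switched on is under 0.7 times the count with it off; inactive means the rest.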
# Tests used:
# [1] = liver-stage malaria parasite growth inhibition, primary screen, cell-based, HepG2, luciferase luminescence, HepG2 viability (AID 624349; in the data active means parasite load remaining mostly below about 12%, no sharp cut-off; inactive means mostly above about 10%;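 further: 100% = mean of DMSO negative control wells on the same plate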); conditions: P. berghei liver stage in HepG2, luciferase luminescence, concentration not given here; parasite load remaining: stronger effect = lower value; viability: measured here: HepG2 viability without parasites
# [2] = stimulators of nuclear beta-catenin in C2C12, primary screen, imaging, WNT3A-conditioned medium, mouse C2C12, NPC library (AID 1117326; in the data active means nuclear beta-catenin stimulation mostly above about 4.2%, no sharp cut-off; inactive means mostly below about 10%); conditions: stronger effect = higher value
# [3] = stimulators of insulin release from INS-1E, primary screen, cell-based, 5 mM glucose, NPC library (AID 1117329;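 active means compound raises insulin release from rat beta cells at 5 mM glucose, no numeric limit stated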); conditions: rat INS-1E insulin secretion, at 10 µM, stronger effect = higher value
# [4] = growth inhibition of GSK3B-pretreated HCT116 cells – cell-based, CellTiter-Glo, 0.2 to 20 µM (AID 1117336;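 active means compounds lowering colon cancer cell viability after pretreatment blocking the GSK3B kinase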); conditions: HCT116 viability after GSK3B inhibitor, at 20 µM, stronger effect = higher value
# [5] = inhibition of endothelial tube formation, primary screen, imaging, VEGF stimulated, CD31 staining, tube area, NPC library (AID 1117340;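 active means compound that reduces growth-factor-driven endothelial tube area in a mixed cell culture, no cutoff stated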); conditions: VEGF-stimulated ADSC/ECFC co-culture, at 10 µM, stronger effect = higher value
# [6] = glucagon-like peptide 1 release enhancers, primary assay, NCI-H716 cell line, NPC library (AID 1117341;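 active means compound raises GLP1 secretion from the human gut endocrine cells, with no numeric limit stated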); conditions: NCI-H716 cells, at 10 µM, stronger effect = higher value
# [7] = HCT116 colon cancer cell growth inhibition, primary screen, CellTiter-Glo luminescence, NPC library (AID 1117342;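 active means compounds that lower survival of HCT116 colon cancer cells in the luminescence readout, no numeric limit stated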); conditions: at 20 µM (top of the series)
# [8] = CellTiter-Glo luminescent readout of SW480 viability loss, NPC library primary (AID 1117343;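 active means compounds that lower viability of the colon cancer cells in the luminescence readout, with no numeric limit stated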); conditions: CellTiter-Glo luminescence; at 20 µM (top of the series) unless noted
# [9] = decreased DLD-1 cellular survival, CellTiter-Glo luminescent readout, NPC compound collection, primary HTS (AID 1117346;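 active means compounds that lower survival of DLD-1 colon cancer cells in the luminescence readout, no cutoff given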); conditions: DLD-1 viability, CellTiter-Glo luminescence; at 20 µM (top of the series)
# [10] = differential killing of epithelial or mesenchymal cells, primary screen, imaging, PC-3E GFP, TEM4-18 mCherry, co-culture (AID 1345086;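 active means compounds killing one labelled cell type while sparing the other, by normalised counts and ratio limits, not self-fluorescent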;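 on all read-outs here: cells exposed to compound for 72 h before imaging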;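 on red/green cell ratio (normalised): normalised mesenchymal count divided by normalised epithelial count so high means epithelial killing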); conditions: imaging cell counts, at 1 µM; for red/green cell ratio (normalised): actives lie on both sides, counts scaled to control wells, 1 = unselective
# [11] = sensitizers of A549 cells to miR-34 induction, primary screen, imaging, A549 dox-inducible miR-34, nuclei and caspase counts (AID 1347080); conditions: A549 miR-34 inducible, Hoechst nuclei count, 48 h
# [12] = survival rescue of mitochondrial mutant cells in low glucose, primary screen, MELAS cybrids, Rieske KO mouse fibroblasts, CellTiter-Glo (AID 1508586;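 active means mean z-score across replicates of 1.96 or higher in either the MELAS or the Rieske mutant cell line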;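 further: z relative to plate mean and SD of compound and empty wells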)
# [13] = target: NAD(+) hydrolase SARM1 (Homo sapiens) (UniProt Q6SZW1); assay: SARM1 TIR NADase inhibitors, cell lysate, NAD-Glo luminescence (AID 1508614;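 active means compound whose remaining NAD level is above about 45 nM, limit read from the data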); conditions: SAM-TIR HEK293T lysate NADase, at 1 µM, stronger effect = higher value
# [14] = hESC survival regulators, cell-based (AID 493140; call rule not given here;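 further: cells exposed to compounds for four days before counting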); conditions: human embryonic stem cell survival screen; stronger effect = higher value
# [15] = LFS_MB_P medulloblastoma growth inhibition, cell-based, chromothripsis tumors, cisplatin or BGB combos (AID 1671449; in the data active means inhibition above about 80%;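 further: cells exposed for 96 hours; 0% = vehicle DMSO and 100% = killing by high DMSO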); conditions: LFS_MB_P medulloblastoma cells
# [16] = HDN33 neuroblastoma growth inhibition, cell-based, chromothripsis tumors, cisplatin or BGB combos (AID 1671450; in the data active means inhibition above about 80%;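 further: cells exposed to compound for four days; 0% = vehicle DMSO and 100% = cell killing by high DMSO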); conditions: HDN33 neuroblastoma cells, stronger effect = higher value
# [17] = ICB984 medulloblastoma cell growth inhibition, synergistic combos for chromothripsis tumors, cisplatin or BGB combos (AID 1671451; call rule not given here;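 further: cells exposed for 96 hours before readout; 0% = vehicle DMSO and 100% = killing by high DMSO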); conditions: ICB984 medulloblastoma cells, drug combinations, stronger effect = higher value
# [18] = HTB85 osteosarcoma cell growth inhibition, synergistic combos for chromothripsis tumors, BGB or cisplatin IC20 combos (AID 1671453; in the data active means inhibition above about 80%;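 further: cells exposed for 96 hours before readout; 0% = vehicle DMSO and 100% = high DMSO killing control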); conditions: HTB85 osteosarcoma cells, drug combinations, stronger effect = higher value
# [19] = MDA-MB-436 breast carcinoma cell growth inhibition, synergistic combos for chromothripsis tumors, BGB or cisplatin combos (AID 1671458; call rule not given here;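 further: cells exposed for 96 hours; 0% = vehicle DMSO and 100% = killing by high DMSO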); conditions: MDA-MB-436 breast carcinoma growth inhibition, drug combinations, stronger effect = higher value
# [20] = measured here: epithelial PC-3E GFP cell survival
# [21] = measured here: mesenchymal TEM4-18 mCherry cell survival
# [22] = stronger effect = lower value, cell number ratio, induced over uninduced
# [23] = measured here: relative caspase fold change +Dox/-Dox
# [24] = measured here: total cells with miR-34 induction, stronger effect = lower value
# [25] = measured here: total cells without miR-34 induction
# [26] = MELAS cybrid survival, CellTiter-Glo 48 h, stronger effect = higher value
# [27] = Rieske KO mouse fibroblast survival, CellTiter-Glo 72 h
# NAD(+) hydrolase SARM1 (Homo sapiens), sequence (Q6SZW1 whole entry, looked up): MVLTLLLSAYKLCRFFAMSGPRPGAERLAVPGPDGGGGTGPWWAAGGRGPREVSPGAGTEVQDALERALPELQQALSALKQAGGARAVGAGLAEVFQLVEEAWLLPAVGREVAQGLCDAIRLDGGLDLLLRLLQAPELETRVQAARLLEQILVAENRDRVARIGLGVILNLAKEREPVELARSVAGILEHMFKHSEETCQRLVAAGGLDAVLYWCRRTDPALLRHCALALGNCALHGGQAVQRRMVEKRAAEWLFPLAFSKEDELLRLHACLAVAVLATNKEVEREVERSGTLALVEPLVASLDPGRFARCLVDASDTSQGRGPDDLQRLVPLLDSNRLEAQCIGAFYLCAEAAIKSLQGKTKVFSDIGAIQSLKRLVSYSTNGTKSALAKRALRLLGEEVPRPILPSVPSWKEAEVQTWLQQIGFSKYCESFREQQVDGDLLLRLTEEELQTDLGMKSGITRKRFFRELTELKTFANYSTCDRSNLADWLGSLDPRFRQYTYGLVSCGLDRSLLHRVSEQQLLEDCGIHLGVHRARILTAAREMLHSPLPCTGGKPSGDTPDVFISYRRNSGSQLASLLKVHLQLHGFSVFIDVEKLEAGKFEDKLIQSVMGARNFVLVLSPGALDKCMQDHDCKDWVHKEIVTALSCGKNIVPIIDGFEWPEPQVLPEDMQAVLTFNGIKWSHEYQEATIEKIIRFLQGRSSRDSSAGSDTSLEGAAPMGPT
smiles,measurement,setting,value
CCCN(CCC)CCc1cccc2c1CC(=O)N2,parasite load remaining,[1],55.3% (inactive)
same,viability,[1],102%
same,nuclear beta-catenin stimulation,[2]; at 10 µM,2.8% (inactive)
same,nuclear beta-catenin stimulation,"[2]; stimulation, at 2 µM",1.5%
same,insulin secretion stimulation,[3],2.8% (inactive)
same,viability decrease,[4],8% (inactive)
same,tube area decrease,[5],-10% (inactive)
same,GLP1 secretion stimulation,[6],3.9% (inactive)
same,inhibition of viability,[7],21.3% (inactive)
same,viability decrease (inhibition),[8],29.8% (inactive)
same,viability decrease (inhibition),[9],26.9% (inactive)
same,red/green cell ratio (normalised),[10],1.06 (inactive)
same,normalised cell number,[10]; [20],0.99
same,normalised cell number,[10]; [21],1.05
same,fold change,[11]; [22],0.948 (inactive) and 0.94 (inactive) and 0.88 (inactive)
same,fold change,[11]; [23],1.29 and 1.47 and 5.03
same,cell count,[11]; [24],9580 and 9680 and 11700
same,cell count,[11]; [25],10100 and 10300 and 13300
same,z-score,[12]; [26],0.118 (inactive) and -0.361 (inactive)
same,z-score,[12]; [27],0.253 and -0.254
same,remaining NAD,[13],10 nM (inactive)
N=C(N=C(N)N)N1CCOCC1,survival,[14],19.5 (inactive)
same,parasite load remaining,[1],19.9% (inactive) and 108% (inactive) and 72.1% (inactive)
same,viability,[1],51% and 98% and 255%
same,nuclear beta-catenin stimulation,[2]; at 10 µM,1.2% (inactive)
same,nuclear beta-catenin stimulation,"[2]; stimulation, at 2 µM",1.4%
same,insulin secretion stimulation,[3],-2.5% (inactive)
same,viability decrease,[4],-5.75% (inactive)
same,tube area decrease,[5],4.5% (inactive)
same,GLP1 secretion stimulation,[6],1.9% (inactive)
same,inhibition of viability,[7],14.6% (inactive)
same,viability decrease (inhibition),[8],34.4% (inactive)
same,viability decrease (inhibition),[9],4.15% (inactive)
same,red/green cell ratio (normalised),[10],0.95 (inactive)
same,normalised cell number,[10]; [20],0.9
same,normalised cell number,[10]; [21],0.86
same,z-score,[12]; [26],-0.354 (inactive) and -0.415 (inactive) and 0.363 (inactive)
same,z-score,[12]; [27],0.794 and 0.165 and 0.626
same,remaining NAD,[13],10 nM (inactive)
same,inhibition,"[15]; at 0.5 µM, stronger effect = higher value",0.66% (inactive)
same,inhibition,"[15]; measured here: combination with BGB IC20, at 0.005 µM",31.7%
same,inhibition,"[15]; measured here: combination with BGB IC40, at 0.005 µM",-13.4%
same,inhibition,"[15]; measured here: combination with BGB IC40, at 0.05 µM",-9.47%
same,inhibition,"[15]; measured here: combination with cisplatin, at 0.5 µM, stronger effect = higher value",66.2%
same,inhibition,"[15]; measured here: combination with cisplatin, at 5 µM, stronger effect = higher value",-1.14%
same,inhibition,"[16]; BGB combo, at 5 µM",12.3%
same,inhibition,[16]; at 0.5 µM,-2.43% (inactive)
same,inhibition,"[16]; cisplatin combo, at 5 µM",9.3%
same,inhibition,"[16]; measured here: with BGB IC20 combination, at 0.5 µM",-2.61%
same,inhibition,"[16]; measured here: with cisplatin IC20 combination, at 0.5 µM",-1.22%
same,inhibition,"[16]; single agent, at 5 µM",6.99%
same,inhibition,"[17]; BGB IC20 combo, at 0.005 µM",3.73%
same,inhibition,"[17]; BGB IC40 combo, at 0.005 µM",-7.45%
same,inhibition,"[17]; BGB IC40 combo, at 0.05 µM",-3.82%
same,inhibition,[17]; at 0.5 µM,-14.1% (inactive)
same,inhibition,"[17]; cisplatin combo, at 0.05 µM",-6.72%
same,inhibition,"[17]; cisplatin combo, at 0.5 µM",-17.9%
same,inhibition,"[17]; cisplatin combo, at 5 µM",-29%
same,inhibition,"[17]; measured here: 5 uM single agent, at 5 µM",-1.94%
same,inhibition,[18]; at 0.5 µM,-5.39% (inactive)
same,inhibition,"[18]; measured here: with BGB IC20, at 0.5 µM",1.31%
same,inhibition,"[18]; measured here: with BGB IC20, at 5 µM",-31%
same,inhibition,"[18]; measured here: with cisplatin IC20, at 0.5 µM",-27.9%
same,inhibition,"[18]; measured here: with cisplatin IC20, at 5 µM",-17.8%
same,inhibition,"[18]; single agent, at 5 µM",-7.35%
same,inhibition,[19]; at 0.5 µM,-3.31% (inactive)
same,inhibition,"[19]; measured here: BGB combination, at 0.5 µM",-4.36%
same,inhibition,"[19]; measured here: BGB combination, at 5 µM",-6.45%
same,inhibition,"[19]; measured here: cisplatin combination, at 0.5 µM",-3.15%
same,inhibition,"[19]; measured here: cisplatin combination, at 5 µM",-8.98%
O=C(O)CN(CCN(CC(=O)O)CC(=O)O)CCN(CC(=O)O)CC(=O)O,survival,[14],5 (inactive)
same,parasite load remaining,[1],120% (inactive) and 34.8% (inactive)
same,viability,[1],101% and 170%
same,nuclear beta-catenin stimulation,[2]; at 10 µM,-0.8% (inactive)
same,nuclear beta-catenin stimulation,"[2]; stimulation, at 2 µM",-1.5%
same,insulin secretion stimulation,[3],1.5% (inactive)
same,viability decrease,[4],79% (active)
same,tube area decrease,[5],-14.3% (inactive)
same,GLP1 secretion stimulation,[6],0.1% (inactive)
same,inhibition of viability,[7],53.1% (active)
same,viability decrease (inhibition),[8],79.5% (active)
same,viability decrease (inhibition),[9],31.1% (inactive)
same,red/green cell ratio (normalised),[10],1.45 (inactive)
same,normalised cell number,[10]; [20],0.48
same,normalised cell number,[10]; [21],0.7
same,fold change,[11]; [22],1.07 (inactive) and 0.79 (inactive) and 0.864 (inactive)
same,fold change,[11]; [23],1.26 and 1.98 and 3.01
same,cell count,[11]; [24],8980 and 7930 and 10700
same,cell count,[11]; [25],8380 and 10000 and 12300
same,z-score,[12]; [26],0.621 (inactive)
same,z-score,[12]; [27],0.97
same,remaining NAD,[13],10 nM (inactive)
